According to PubChem BioAssay AID782 (Emory University Molecular Libraries Screening Center, 2007):
Screen size: about 220,000 compounds; about 800 (0.36%) were called active. The sample holds actives, similar compounds and a random draw of the others, so the mix is not that of the screen. Unmarked numbers belong to inactive results.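 The calls were made as follows: active = inhibition above about 30% (limit read from the data); inactive = the rest.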

These molecules were tested against Eukaryotic translation initiation factor 4E (Mus musculus) + Eukaryotic translation initiation factor 4 gamma 1 (Homo sapiens) (UniProt P63073+Q04637) (assay: blockers of eIF4G binding by eIF4E – biochemical, uHTS, TR-FRET, eIF4GI fragment, primary screen (AID 782;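 also: 0% = full FRET control wells and 100% = background wells lacking eIF4GI fragment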)). Details: TR-FRET eIF4E-eIF4GI(517-606) binding, 2 h; at 21.7 µM; active compounds read high.
Sequence of Eukaryotic translation initiation factor 4E (Mus musculus) + Eukaryotic translation initiation factor 4 gamma 1 (Homo sapiens) (P63073 whole entry, looked up, the tested form may be a part): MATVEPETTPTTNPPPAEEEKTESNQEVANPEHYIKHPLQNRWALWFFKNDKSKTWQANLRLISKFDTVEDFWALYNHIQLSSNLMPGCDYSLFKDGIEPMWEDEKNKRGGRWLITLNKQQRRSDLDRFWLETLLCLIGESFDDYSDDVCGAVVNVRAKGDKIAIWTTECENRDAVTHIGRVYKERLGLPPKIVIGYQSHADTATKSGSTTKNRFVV
Sequence of Eukaryotic translation initiation factor 4E (Mus musculus) + Eukaryotic translation initiation factor 4 gamma 1 (Homo sapiens) (Q04637 whole entry, looked up, the tested form may be a part): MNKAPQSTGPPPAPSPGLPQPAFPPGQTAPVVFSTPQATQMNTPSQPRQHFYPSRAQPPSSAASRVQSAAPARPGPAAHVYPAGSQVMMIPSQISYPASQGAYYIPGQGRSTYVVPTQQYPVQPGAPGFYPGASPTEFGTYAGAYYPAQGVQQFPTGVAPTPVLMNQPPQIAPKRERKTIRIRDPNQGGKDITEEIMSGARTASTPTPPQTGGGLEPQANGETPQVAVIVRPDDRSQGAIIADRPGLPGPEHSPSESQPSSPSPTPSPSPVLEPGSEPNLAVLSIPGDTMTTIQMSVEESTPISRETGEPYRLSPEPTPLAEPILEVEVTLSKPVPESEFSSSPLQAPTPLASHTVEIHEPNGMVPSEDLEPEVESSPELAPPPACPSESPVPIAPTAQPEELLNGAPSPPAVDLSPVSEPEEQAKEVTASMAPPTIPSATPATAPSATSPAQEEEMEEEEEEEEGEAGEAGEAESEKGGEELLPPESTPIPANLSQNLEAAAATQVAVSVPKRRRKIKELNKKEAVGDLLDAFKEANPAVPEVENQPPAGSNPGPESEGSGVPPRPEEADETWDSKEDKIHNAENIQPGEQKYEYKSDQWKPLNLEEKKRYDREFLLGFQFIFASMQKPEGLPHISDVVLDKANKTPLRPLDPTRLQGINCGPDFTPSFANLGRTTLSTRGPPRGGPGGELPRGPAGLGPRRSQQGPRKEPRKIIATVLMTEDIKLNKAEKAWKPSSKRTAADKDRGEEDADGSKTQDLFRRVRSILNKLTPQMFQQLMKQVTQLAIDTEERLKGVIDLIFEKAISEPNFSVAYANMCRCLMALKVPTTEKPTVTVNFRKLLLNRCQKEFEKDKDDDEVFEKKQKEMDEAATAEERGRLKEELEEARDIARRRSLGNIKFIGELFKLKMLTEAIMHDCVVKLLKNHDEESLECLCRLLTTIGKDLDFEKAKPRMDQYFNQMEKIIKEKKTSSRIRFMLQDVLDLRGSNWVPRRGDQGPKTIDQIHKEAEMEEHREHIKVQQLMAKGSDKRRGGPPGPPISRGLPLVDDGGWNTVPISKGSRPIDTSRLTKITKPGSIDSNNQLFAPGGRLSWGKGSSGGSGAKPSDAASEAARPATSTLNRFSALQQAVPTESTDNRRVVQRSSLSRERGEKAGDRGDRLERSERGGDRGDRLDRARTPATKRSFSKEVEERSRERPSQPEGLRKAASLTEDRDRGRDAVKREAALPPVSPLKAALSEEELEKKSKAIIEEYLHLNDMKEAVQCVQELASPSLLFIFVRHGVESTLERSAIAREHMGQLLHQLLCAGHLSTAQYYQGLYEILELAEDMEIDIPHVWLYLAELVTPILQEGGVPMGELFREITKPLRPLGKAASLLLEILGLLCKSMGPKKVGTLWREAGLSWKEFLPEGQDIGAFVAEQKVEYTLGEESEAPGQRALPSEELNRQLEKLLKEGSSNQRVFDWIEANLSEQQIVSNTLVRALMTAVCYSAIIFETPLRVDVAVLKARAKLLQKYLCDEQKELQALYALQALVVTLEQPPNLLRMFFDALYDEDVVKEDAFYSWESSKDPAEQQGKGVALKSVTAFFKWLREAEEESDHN

Structure (SMILES)	inhibition
COc1ccc(NC(=O)N2CCC3(CC2)OCCO3)c(OC)c1	1.55%
CCC(=NCCc1ccccc1)c1c(O)n(C2CCCCC2)c(=O)[nH]c1=O	-4.4%
CC1(C)Cc2c(C#N)c(N3CCNCC3)nc(-c3ccco3)c2CS1	-1.83%
CC(=NCC1CCCO1)c1c(O)n(-c2ccccc2)c(=O)[nH]c1=O (stereo not given)	58.1% (active)
Cc1ccc(-n2c(O)c(C=NCC3CCCO3)c(=O)[nH]c2=O)c(C)c1 (stereo not given)	-0.86%
